The values below come from PubChem BioAssay.

The target in assay [1] is 6-phosphogluconate dehydrogenase, decarboxylating (Homo sapiens) (UniProt P52209). The assay is described as follows: inhibition of human phosphogluconate dehydrogenase – biochemical, recombinant enzyme, NADPH absorbance, primary screen (AID 1159550;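 active means at least 20% inhibition of 6-phosphogluconate dehydrogenase activity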). Conditions: recombinant 6PGD, NADPH absorbance 341 nm; at 10 µM; stronger effect = higher value.
A short description of assay [2]: EMT-state selective cytotoxicity in co-culture – imaging, PC-3E GFP, TEM4-18 mCherry, primary screen (AID 1345086;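 active means compounds killing one labelled cell type while sparing the other, by normalised counts and ratio limits, not self-fluorescent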;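 on all read-outs here: cells exposed to compound for 72 h before imaging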;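 on red/green cell ratio (normalised): normalised mesenchymal count divided by normalised epithelial count so high means epithelial killing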). Conditions: PC-3E GFP / TEM4-18 mCherry co-culture, imaging cell counts, at 1 µM; for red/green cell ratio (normalised): actives lie on both sides, counts scaled to control wells, 1 = unselective.
The nature of assay [3]: viability loss with induced miR-34 in A549 – imaging, A549 dox-inducible miR-34, nuclei and caspase counts, primary screen (AID 1347080;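 active means compounds whose cell count with miR-34 switched on is under 0.7 times the count with it off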). Conditions: A549 miR-34 inducible, Hoechst nuclei count, 48 h.
Assay [4] is described as follows: MELAS cybrid and Rieske KO viability enhancers – cell-based, MELAS cybrids, Rieske KO mouse fibroblasts, CellTiter-Glo, primary screen (AID 1508586).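 Further: z relative to plate mean and SD of compound and empty wells.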 Particulars: low glucose. On the technique in general: In ATP-based viability assays light output follows the ATP content of the culture.
Assay [5] deals with NAD(+) hydrolase SARM1 (Homo sapiens) (UniProt Q6SZW1). The assay is described as follows: blocking NAD cleavage by SARM1 SAM-TIR – cell lysate, NAD-Glo luminescence (AID 1508614;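 active means compound whose remaining NAD level is above about 45 nM, limit read from the data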). Particulars: SAM-TIR HEK293T lysate NADase, at 1 µM, stronger effect = higher value.
Assay [6] deals with Mitogen-activated protein kinase 7 (Homo sapiens) (UniProt Q13164). The assay is described as follows: Gal4-ERK5 driven luciferase induction – cell-based, HTS, primary screen (AID 1508626;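 active means luciferase signal above three times the same-plate solvent-only control wells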;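 further: luciferase driven by Gal4-ERK5 fusion binding five Gal4 sites before minimal TATA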). Conditions: HeLa Gal4-ERK5 transactivation, 18 h, at 5 µM, stronger effect = higher value.
Assay [7] in a line: galactose survival enhancers in mitochondrial complex I cybrids – cell-based, galactose medium, ATP luminescence, primary screen (AID 1645843;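 active means z-score of at least 1.8 in each of two replicates, scored against plate mean and spread of sample wells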;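 further: positive z means more ATP and so rescue of galactose-driven cybrid death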). Particulars: complex I mutant cybrid cells, 72 h, stronger effect = higher value.
Assay [8] in a line: P. berghei load reduction in hepatocytes – cell-based, HepG2, luciferase luminescence, HepG2 viability, primary screen (AID 624349; in the data active means parasite load remaining mostly below about 12%, no sharp cut-off; inactive means mostly above about 10%;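 further: 100% = mean of DMSO negative control wells on the same plate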). Particulars: P. berghei liver stage in HepG2, luciferase luminescence, concentration not given here; parasite load remaining: stronger effect = lower value; viability: measured here: HepG2 viability without parasites.
Assay [9] is described as follows: signal quenchers or enhancers, Cy5 substrate/SSB – biochemical, NIH Clinical Collection, E. coli SSB, artefact control for HCV NS3 helicase inhibitor project (AID 743268; call rule not given here). Conditions: Cy5-oligo bound E. coli SSB, fluorescence interference.
The test system of assay [10] is Hepatitis C virus NS3 helicase. The experiment in a line: blockers of NS3h binding to DNA – biochemical, fluorescence polarization, NIH Clinical Collection, primary screen (AID 743270; call rule not given here). Conditions: NS3 helicase binding to Cy5-dT15 DNA, stronger effect = higher value, concentration not given here. On the technique in general: Fluorescence polarisation rises when a labelled molecule tumbles more slowly, as on binding a larger partner.

The target in assay [11] is Single-stranded DNA-binding protein (Escherichia coli (strain K12)) (UniProt P0AGE0). The assay is described as follows: SSB-ssDNA binding inhibitors – biochemical, fluorescence polarization, NIH Clinical Collection, counter-screen for HCV NS3 helicase inhibitor project (AID 743271; in the data active means inhibition above about 28%). Conditions: E. coli SSB-DNA binding, stronger effect = higher value, concentration not given here.

Assay [12] can be described thus: compounds distorting NS3 helicase fluorescence signal – biochemical, NIH Clinical Collection, artefact control for HCV NS3 helicase inhibitor project (AID 743272; call rule not given here;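 further: HCV NS3 helicase with a Cy5 labelled single stranded DNA probe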). Conditions: fluorescence interference counterscreen, HCV NS3 helicase assay; stronger effect = lower value. For orientation: Counterscreens check selectivity or assay interference.
Assay [13] can be described thus: modulation of C. elegans fzo-1 (AID 1259413; call rule not given here;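 further: fzo-1 mutant C. elegans worms in liquid wells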). Particulars: C. elegans fzo-1 modulator screen, mean read-out; stronger effect = higher value.
The next assay deals with F380Y. The experiment in a line: BK channel mutant inhibitors and activators – cell-based, U2OS BacMam, thallium flux, beta subunits, selectivity assay, profiling panel (AID 1259406;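 active means thallium flux through the channel raised or lowered by more than 3 SD from vehicle-only wells, actives on both sides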;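 further: initial slope of Thallos dye fluorescence rise after thallium is added; log ratio against the mean of 0.3% DMSO vehicle wells on the same plate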). Particulars: U2OS BacMam BK variants, at 30 µM.
The subject of the next assay is F380Y/beta2Delta. The assay is described as above. Conditions: U2OS BacMam BK variants, at 30 µM.
The target of assay [14] is Calcium-activated potassium channel subunit alpha-1 (Homo sapiens) + Leucine-rich repeat-containing protein 26 (Homo sapiens) (UniProt Q12791+Q2I0M4). Described as above. Particulars: U2OS BacMam BK variants, F380Y/Slo1WT/gamma1, at 30 µM.
For another assay, the system named is R275C. Described as above. Conditions: U2OS BacMam BK variants, at 30 µM.
Another assay deals with R275C/beta1. The description is as above. Conditions: U2OS BacMam BK variants, at 30 µM.
Another assay relates to R275C/beta2Delta. The assay is described as above. Conditions: U2OS BacMam BK variants, at 30 µM.
[15] abbreviates: measured here: epithelial PC-3E GFP cell survival.
Setting [16] is: measured here: mesenchymal TEM4-18 mCherry cell survival.
The mark [17] stands for this setting: stronger effect = lower value, cell number ratio, induced over uninduced.
Setting [18] is: measured here: relative caspase fold change +Dox/-Dox.
Setting [19] is: measured here: total cells with miR-34 induction, stronger effect = lower value.
Setting [20] is: measured here: total cells without miR-34 induction.
Setting [21] is: MELAS cybrid survival, CellTiter-Glo 48 h, stronger effect = higher value.
[22] abbreviates: Rieske KO mouse fibroblast survival, CellTiter-Glo 72 h.

Values joined by “and” are separate entries in the source; they are usually repeats but may differ in a detail not shown here. Equal entries are not always repeated. Active and inactive are the calls of the source.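 How the source made its calls, unless noted: active means mean z-score across replicates of 1.96 or higher in either the MELAS or the Rieske mutant cell line; inactive means the rest.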 Where a SMILES comes first, the peptide text is derived from it. [ ]: non-standard residue; d: D form. The star is where a group is joined. NHCH2CH2OH = OCCN*; For = O=C*

Chain of 6-phosphogluconate dehydrogenase, decarboxylating (Homo sapiens) (P52209 whole entry, looked up): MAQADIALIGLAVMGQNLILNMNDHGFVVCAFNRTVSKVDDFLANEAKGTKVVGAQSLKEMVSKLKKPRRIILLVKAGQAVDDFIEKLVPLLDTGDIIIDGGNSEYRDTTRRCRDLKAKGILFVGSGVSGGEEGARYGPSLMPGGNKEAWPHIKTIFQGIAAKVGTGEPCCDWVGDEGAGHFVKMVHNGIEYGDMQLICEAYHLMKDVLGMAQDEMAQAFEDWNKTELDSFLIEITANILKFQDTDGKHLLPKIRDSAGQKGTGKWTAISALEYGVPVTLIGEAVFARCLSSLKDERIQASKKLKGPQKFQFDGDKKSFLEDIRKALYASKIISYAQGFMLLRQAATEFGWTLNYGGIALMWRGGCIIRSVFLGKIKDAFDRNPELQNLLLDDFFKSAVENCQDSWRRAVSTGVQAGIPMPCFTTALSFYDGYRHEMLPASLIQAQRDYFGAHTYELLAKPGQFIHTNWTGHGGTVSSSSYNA
Chain of Mitogen-activated protein kinase 7 (Homo sapiens) (Q13164 whole entry, looked up, the tested form may be a part): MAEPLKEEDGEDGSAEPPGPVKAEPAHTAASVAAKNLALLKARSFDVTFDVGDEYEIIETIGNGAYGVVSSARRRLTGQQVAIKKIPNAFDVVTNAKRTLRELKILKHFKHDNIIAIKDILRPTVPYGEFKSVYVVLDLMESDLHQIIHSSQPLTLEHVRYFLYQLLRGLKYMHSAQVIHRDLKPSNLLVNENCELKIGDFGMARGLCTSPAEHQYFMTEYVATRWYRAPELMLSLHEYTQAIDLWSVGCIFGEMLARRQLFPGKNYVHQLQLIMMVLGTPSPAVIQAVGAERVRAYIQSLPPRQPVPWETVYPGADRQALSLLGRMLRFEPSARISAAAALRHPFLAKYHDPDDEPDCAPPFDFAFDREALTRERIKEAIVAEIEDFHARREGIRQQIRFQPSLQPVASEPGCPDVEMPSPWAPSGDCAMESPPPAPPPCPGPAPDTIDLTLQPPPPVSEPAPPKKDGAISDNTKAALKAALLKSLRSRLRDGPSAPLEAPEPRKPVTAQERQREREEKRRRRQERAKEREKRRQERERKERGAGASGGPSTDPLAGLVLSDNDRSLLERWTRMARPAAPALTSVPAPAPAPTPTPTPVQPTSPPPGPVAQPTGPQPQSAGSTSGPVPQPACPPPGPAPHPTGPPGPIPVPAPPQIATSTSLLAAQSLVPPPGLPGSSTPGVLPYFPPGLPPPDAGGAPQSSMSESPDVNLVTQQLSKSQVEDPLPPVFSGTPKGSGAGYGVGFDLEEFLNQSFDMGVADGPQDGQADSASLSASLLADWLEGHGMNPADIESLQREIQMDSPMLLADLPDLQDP
Chain of NAD(+) hydrolase SARM1 (Homo sapiens) (Q6SZW1 whole entry, looked up, the tested form may be a part): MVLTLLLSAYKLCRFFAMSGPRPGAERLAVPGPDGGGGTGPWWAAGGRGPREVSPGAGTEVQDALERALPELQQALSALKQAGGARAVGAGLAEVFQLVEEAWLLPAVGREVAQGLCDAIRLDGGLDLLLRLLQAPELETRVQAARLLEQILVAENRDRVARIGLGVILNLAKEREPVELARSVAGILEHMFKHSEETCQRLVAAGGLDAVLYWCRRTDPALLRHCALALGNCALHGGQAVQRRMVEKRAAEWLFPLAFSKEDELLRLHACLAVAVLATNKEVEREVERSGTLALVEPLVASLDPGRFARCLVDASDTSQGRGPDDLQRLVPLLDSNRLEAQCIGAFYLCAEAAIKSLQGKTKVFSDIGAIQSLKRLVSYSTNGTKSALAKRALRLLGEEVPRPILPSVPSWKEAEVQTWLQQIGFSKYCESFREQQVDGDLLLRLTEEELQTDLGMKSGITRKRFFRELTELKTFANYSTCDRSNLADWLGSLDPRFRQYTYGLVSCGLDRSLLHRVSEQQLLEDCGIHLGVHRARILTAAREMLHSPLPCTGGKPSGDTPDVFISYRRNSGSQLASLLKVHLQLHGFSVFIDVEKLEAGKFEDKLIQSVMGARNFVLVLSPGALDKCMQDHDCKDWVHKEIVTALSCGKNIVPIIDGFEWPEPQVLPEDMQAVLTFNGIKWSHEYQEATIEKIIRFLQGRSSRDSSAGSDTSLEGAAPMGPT
Chain of Calcium-activated potassium channel subunit alpha-1 (Homo sapiens) + Leucine-rich repeat-containing protein 26 (Homo sapiens) (Q2I0M4 whole entry, looked up, one chain of several): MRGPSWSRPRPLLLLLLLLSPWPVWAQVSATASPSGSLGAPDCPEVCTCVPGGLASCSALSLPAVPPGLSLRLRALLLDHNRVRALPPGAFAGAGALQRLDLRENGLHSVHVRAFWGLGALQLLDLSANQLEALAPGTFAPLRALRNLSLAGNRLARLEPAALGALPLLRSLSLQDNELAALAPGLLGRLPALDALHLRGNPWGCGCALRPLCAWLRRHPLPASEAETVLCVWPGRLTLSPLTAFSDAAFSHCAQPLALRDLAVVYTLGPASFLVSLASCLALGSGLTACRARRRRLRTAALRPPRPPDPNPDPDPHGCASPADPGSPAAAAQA

What is called inhibition is the change of the read-out against control, counted positive when it falls. Regarding `O=C(O)c1cn(C2CC2)c2cc(N3CCNCC3)c(F)cc2c1=O`, in assay [1], the inhibition is -0.391% (inactive). Besides, in assay [2], the red/green cell ratio (normalised) is 1.14 (inactive) and 1.04 (inactive). The normalised cell number in [2] (setting [15]) was 1.04 and 1.24; in assay [2] (setting [16]) it was 1.18 and 1.28. Also, the fold change was 0.89 (inactive) and 0.772 (inactive) and 0.838 (inactive) in assay [3] (setting [17]); 1.27 and 3.9 and 0.85 in assay [3] (setting [18]). Further, the cell count in [3] (setting [19]) is 9200 and 10000 and 9070; in assay [3] (setting [20]) it was 10300 and 13000 and 10800. Moreover, the z-score was -0.333 (inactive) and -0.308 (inactive) in assay [4] (setting [21]); -3.38 and -1.41 in [4] (setting [22]); 0.01 (inactive) in [7]. In [5], the remaining NAD is 10 nM (inactive). Besides, the luciferase signal in assay [6] was 76 AU (inactive).
For `CC(C)C[C@@H](NC(=O)[C@H](C)NC(=O)CNC(=O)[C@@H](NC=O)C(C)C)C(=O)N[C@@H](C)C(=O)N[C@@H](C(=O)N[C@H](C(=O)N[C@H](C(=O)N[C@@H](Cc1c[nH]c2ccccc12)C(=O)N[C@H](CC(C)C)C(=O)N[C@@H](Cc1c[nH]c2ccccc12)C(=O)N[C@H](CC(C)C)C(=O)N[C@@H](Cc1c[nH]c2ccccc12)C(=O)N[C@H](CC(C)C)C(=O)N[C@@H](Cc1c[nH]c2ccccc12)C(=O)NCCO)C(C)C)C(C)C)C(C)C` (For-VGA[dL]A[dV]VVW[dL]W[dL]W[dL]W-NHCH2CH2OH), the inhibition in assay [1] is 10.9% (inactive).
With `CC(C)(C)c1ccc(C(O)CCCN2CCC(C(O)(c3ccccc3)c3ccccc3)CC2)cc1` (stereo not given), in [2], the red/green cell ratio (normalised) is 0.94 (inactive). Further, the normalised cell number amounted to 1.26 in assay [2] (setting [15]) and 1.18 in assay [2] (setting [16]). Besides, the z-score in [4] (setting [21]) was -0.29 (inactive) and -0.00284 (inactive); in assay [4] (setting [22]), 1.02 and 1.14; in [7] it was -1.31 (inactive) and 0.135 (inactive). In [5], the remaining NAD is 10 nM (inactive). Also, the luciferase signal in [6] is 108 AU (inactive).
As to `COC(=O)C[C@H]1C(C)(C)C(=O)[C@@H]2CC3=C4CC(OC)O[C@@H](c5ccoc5)[C@]4(C)CCC3[C@@]1(C)C2=O` (stereo not given in full), in [1], the inhibition is -2.67% (inactive).
For the compound `CCC[C@H]1CC2=C(C[C@@H](CC)CC3=C1C(=O)OC3=O)C(=O)OC2=O`, in [1], the inhibition was -4.81% (inactive).
Turning to `CC(C)[C@@H](C)/C=C/[C@@H](C)[C@H]1CC[C@H]2C3=CCC4CC(=O)CC[C@]4(C)[C@H]3CC[C@]12C` (stereo not given in full), the inhibition in assay [1] was 2.32% (inactive).
A word on the viability: it is a read-out of living cells in per cent, often relative to untreated cells. As to `CN1[C@@H]2CC(OC(=O)[C@H](CO)c3ccccc3)C[C@H]1[C@@H]1O[C@@H]12` (stereo not given in full), the parasite load remaining in assay [8] is 98.9% (inactive) and 107% (inactive) and 26.7% (inactive). In addition, the viability in assay [8] is 102% and 73.5% and 68.5%. In addition, the fluorescence ratio was 0.95 (inactive) in assay [9] and 0.9 (inactive) in assay [12]. Also, the figures for the inhibition in assay [10], in [11] and in [1] were -1.98% (inactive), 1.44% (inactive) and 6.42% (inactive), respectively. Also, the mean signal in [13] is 252 (inactive). Moreover, the fold change was 0.844 (inactive) and 0.894 (inactive) and 0.852 (inactive) in assay [3] (setting [17]); 1.08 and 0.602 and 0.997 in assay [3] (setting [18]). Moreover, the cell count in assay [3] (setting [19]) was 8470 and 8340 and 9610; in [3] (setting [20]) it was 10000 and 9330 and 11300. Further, the z-score in assay [4] (setting [21]) was -0.375 (inactive) and 0.309 (inactive); in assay [4] (setting [22]) it was -0.839 and -0.133; in [7], -0.01 (inactive) and 0.315 (inactive). In addition, in assay [5], the remaining NAD was 10 nM (inactive). Also, the luciferase signal in [6] was 88 AU (inactive).
With `NCCCC(O)(P(=O)(O)O)P(=O)(O)O`, the parasite load remaining in assay [8] is 53.9% (inactive) and 32.7% (inactive). In addition, the viability in assay [8] is 103% and 67.5%. In addition, the red/green cell ratio (normalised) in [2] was 1.07 (inactive). Besides, the figures for the normalised cell number in assay [2] (setting [15]) and in assay [2] (setting [16]) were 1 and 1.08, respectively. Moreover, the fold change was 1.41 (inactive) and 0.87 (inactive) and 0.867 (inactive) in assay [3] (setting [17]); 0.419 and 4.85 and 1.52 in [3] (setting [18]). Further, the cell count was 8960 and 12100 and 9780 in [3] (setting [19]); 6340 and 13900 and 11300 in assay [3] (setting [20]). In addition, the z-score in assay [4] (setting [21]) is 0.332 (inactive) and -1.05 (inactive) and 0.581 (inactive); in [4] (setting [22]), 0.0856 and -0.0862 and 0.207; in [7], -2.05 (inactive) and 0.675 (inactive). In addition, in assay [5], the remaining NAD was 10 nM (inactive). Besides, the luciferase signal in assay [6] is 144 AU (inactive).
Consider `CN(C)C(=N)N=C(N)N`, for which the inhibition in [1] was 10.4% (inactive). In addition, the red/green cell ratio (normalised) in [2] is 0.72 (inactive). For the same compound, the figures for the normalised cell number in assay [2] (setting [15]) and in [2] (setting [16]) were 1.31 and 0.95, respectively. In addition, the fold change in assay [3] (setting [17]) is 0.831 (inactive) and 0.956 (inactive) and 0.958 (inactive); in assay [3] (setting [18]), 1.13 and 2.95 and 0.938. The cell count in assay [3] (setting [19]) is 7440 and 12900 and 10500; in [3] (setting [20]), 8950 and 13500 and 10900. Further, the z-score in [4] (setting [21]) is -0.356 (inactive) and 0.193 (inactive); in [4] (setting [22]), 0.0508 and -0.797; in [7], 0.78 (inactive). The remaining NAD in assay [5] is 10 nM (inactive). The luciferase signal in [6] was 508 AU (active).
For the compound `CC(C)(C(=O)O)c1ccc(C(O)CCCN2CCC(C(O)(c3ccccc3)c3ccccc3)CC2)cc1` (stereo not given), the parasite load remaining in assay [8] was 72.9% (inactive) and 85.2% (inactive) and 65.9% (inactive). Moreover, the viability in [8] was 89.9% and 71.9% and 128%. Moreover, the fluorescence ratio in [9] was 1.07 (inactive); in assay [12], 1.04 (inactive). The inhibition in assay [10] was -4.09% (inactive); in assay [11], 1.05% (inactive). Moreover, the mean signal in assay [13] is 241 (inactive). Also, in assay [2], the red/green cell ratio (normalised) was 1.14 (inactive). The figures for the normalised cell number in assay [2] (setting [15]) and in assay [2] (setting [16]) were 0.92 and 1.05, respectively. For the same compound, the z-score in assay [4] (setting [21]) is -0.235 (inactive) and -0.763 (inactive); in assay [4] (setting [22]), -0.15 and -0.362; in [7], 0.205 (inactive) and 1.1 (inactive) and -0.085 (inactive). In addition, the remaining NAD in assay [5] is 10 nM (inactive). Besides, the luciferase signal in assay [6] is 40 AU (inactive). The log fold change Tl+ flux in the assay on F380Y is -0.178 (active); with F380Y/beta2Delta, -0.00892 (inactive); in [14], 0.0201 (inactive); with R275C it was 0.00746 (inactive); with R275C/beta1, -0.0122 (inactive); with R275C/beta2Delta, -0.0184 (inactive).
